Eya2 inh – blocks the phosphatase activity of human Eya2. AID 488837. 330,000 compounds, 0.006% hits. recombinant Eya2, OMFP fluorescence dephosphorylation (OMFP is methylfluorescein phosphate). Potency, µM (top dose mostly 76.9 µM), without a hit: top-dose activity, negative = inhibition, usual class: inhibitors; note: potency is the fitted concentration of half-maximal effect; % is set by controls: 0 for no effect and ±100 for the full control effect
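Eya2 protein (added as 0.2 uM solution) was preincubated with compound for 10 min at ambient temperature in 50 mM HEPES pH 7.5, 50 mM NaCl, 5 uM MgCl2, 0.05% BSA, 1 mM DTT. OMFP (added at 50 uM) then reacted 10 min; fluorescence read at 485/525 nm.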
CtBP-E1A inh – CtBP/E1A binding inhibition | AlphaScreen GST-E1A/His-CtBP binding, 1536-well; hits give low values | activity change, % (no concentration beside the values) | 340,000 compounds, 0.49% hits; in the data active = activity change below about -65%; inconclusive = mostly about -30% to -63%; note: % is set by controls: 0 for no effect and ±100 for the full control effect
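In 5 uL wells, 23 nL compound meets equimolar GST-E1A and His-CtBP (5X stock 125 nM each) for 2 h, 37 °C. Beads (5X, 50 ug/mL) then 1 h, 37 °C, dark.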
L3MBTL1 inh-1 – inhibitors of human L3MBTL1; Q9Y468; AlphaScreen L3MBTL1–H3K9me1 peptide binding; Potency, µM (highest dose often 57.1 µM), for inactives: at the top dose activity, negative = inhibition, actives largely listed as inhibitors; 230,000 compounds, 0.66% hits; AID 485360; note: potency is the fitted concentration of half-maximal effect; % is set by controls: 0 for no effect and ±100 for the full control effect; nearly all actives have a fitted effect of over 60% in size
Target sequence (Q9Y468 whole entry, looked up): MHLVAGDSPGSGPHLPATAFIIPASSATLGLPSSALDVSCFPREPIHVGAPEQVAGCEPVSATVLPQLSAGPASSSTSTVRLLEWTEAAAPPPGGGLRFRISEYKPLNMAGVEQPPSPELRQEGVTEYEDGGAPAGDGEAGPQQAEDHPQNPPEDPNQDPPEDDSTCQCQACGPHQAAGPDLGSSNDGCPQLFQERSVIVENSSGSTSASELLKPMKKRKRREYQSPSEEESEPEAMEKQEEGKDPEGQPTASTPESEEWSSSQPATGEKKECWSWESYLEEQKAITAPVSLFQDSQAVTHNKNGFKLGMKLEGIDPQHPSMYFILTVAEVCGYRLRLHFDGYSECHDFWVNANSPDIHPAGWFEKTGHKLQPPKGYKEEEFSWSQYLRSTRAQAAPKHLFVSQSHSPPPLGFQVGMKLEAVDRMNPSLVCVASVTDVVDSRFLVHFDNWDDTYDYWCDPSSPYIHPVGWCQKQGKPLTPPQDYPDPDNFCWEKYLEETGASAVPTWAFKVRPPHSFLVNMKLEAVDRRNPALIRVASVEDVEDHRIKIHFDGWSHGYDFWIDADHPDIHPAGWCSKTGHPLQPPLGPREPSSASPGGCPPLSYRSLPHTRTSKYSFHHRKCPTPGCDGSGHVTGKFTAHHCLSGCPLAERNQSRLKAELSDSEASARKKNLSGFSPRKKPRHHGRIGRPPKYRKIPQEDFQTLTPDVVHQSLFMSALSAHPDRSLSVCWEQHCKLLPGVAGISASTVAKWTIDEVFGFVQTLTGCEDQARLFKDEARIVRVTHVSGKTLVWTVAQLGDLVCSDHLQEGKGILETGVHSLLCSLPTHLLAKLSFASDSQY
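AlphaScreen assay: L3MBTL1 (50 nM final) was preincubated 30 min at room temperature with biotinylated H3(1-15)K9me1 peptide (75 nM final), then 30 min with library compounds; streptavidin donor and nickel chelate acceptor beads (10 ug/mL final) added, 30 min dark.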
uPA generation – cell surface uPA generation inhibition | AID 540303 | Potency, µM (highest dose often 38.3 µM), for the others: at the highest dose activity change, negative = inhibition, actives largely listed as inhibitors | cell surface uPA generation assay, qHTS | 330,000 compounds, 0.31% hits; active = well fitted inhibition curve with a large enough effect; inconclusive = small, poorly fitted or top-dose-only effect; inactive = no such curve, though single readings can be large or run the other way; tested in mouse RAW 264.7 cells; note: potency is the fitted concentration of half-maximal effect; % is set by controls: 0 for no effect and ±100 for the full control effect; nearly all actives have a fitted effect of over 55% in size
USP2a block – USP2a (human) protease inhibition. 330,000 compounds, 0.01% hits. USP2 core, Ub-CHOP2 coupled fluorogenic reporter, 485/531. Potency, µM (highest dose often 38.3 µM), inactives show top-dose activity change, negative = inhibition, usual class: inhibitors;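 note: potency is the fitted concentration of half-maximal effect; plate controls were DMSO wells for no effect and full inhibition by NEM control for full effect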
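Cell-free coupled assay: 10nM USP2 core preincubated 30min RT with compound in Tris-HCl pH 8.0/CaCl2/CHAPS buffer, then 25nM Ub-CHOP2 and 25nM reporter substrate; fluorescence (Ex 485/Em 531) read after 60min RT, normalized to NEM inhibition, concentration-response curves fitted.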
Six1-Eya2 inh – inhibitors of human Six1/Eya2 interaction; Q15475+O00167; 360,000 compounds, 0.56% hits; AlphaScreen GST-Six1/His-Eya2 binding, biochemical; hits give low values; activity change, % (no concentration beside the values); in the data active = activity change below about -65%; inconclusive = mostly about -30% to -63%; note: % is set by controls: 0 for no effect and ±100 for the full control effect
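AlphaScreen luminescence read after one hour at 37 °C in darkness. Pin-transferred compounds met GST-Six1 and His-Eya2 protein (5X stock 250 nM/500 nM) plus glutathione donor and Ni-chelate acceptor beads (5X, 50 ug/mL).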
L3MBTL1 inh-2 – L3MBTL1 binding inhibition validated. shares compounds with L3MBTL1 inh-1. L3MBTL1 methyl-lysine binding inhibition, biochemical qHTS. Potency, µM, actives largely listed as inhibitors. 500 compounds, 91% hits. AID 540279; note: potency is the fitted concentration of half-maximal effect; nearly all actives have a fitted effect of over 70% in size
L3MBTL1 ctr – counter-screen for L3MBTL1 inhibitors: AlphaScreen signal interference; shares compounds with L3MBTL1 inh-1; AlphaScreen counterscreen, signal inhibition; Potency, µM (series often up to 57.1 µM), for inactives: at the top dose activity change, negative = inhibition, most hits filed as inhibitors; 500 tested, under 10 active; note: potency is the fitted concentration of half-maximal effect; 0% is about no effect
* hit, by the source's call; ? = inconclusive; · = not tested or not shown. A selection: hits, their analogues and other compounds. The true share with any hit is near 1.2%. Unless noted, calls come from the whole dose curve; as a rule, active = well fitted curve in the direction sought with a large enough effect; inconclusive = small, poorly fitted or top-dose-only effect, or another doubt; inactive = no such curve, though single readings can be large; an effect the other way counts as inactive or inconclusive.

SMILES | Eya2 inh | CtBP-E1A inh | L3MBTL1 inh-1 | uPA generation | USP2a block | Six1-Eya2 inh | L3MBTL1 inh-2 | L3MBTL1 ctr
CN(C)C(CNC(=O)c1cc(-c2ccco2)nc2ccccc12)c1ccccc1 (centres undefined) | -12% | 2 | 7.9µM* | -1% | -2% | -28 | 2.7* | -6%
CCOc1ccc(-n2c(C)cc(C(=O)CCl)c2C)cc1 | 2% | 3 | · | -11% | 3% | -5 | · | ·
CCOC(=O)C1(NC(=O)C2(NC(=O)CN3C(=O)c4ccccc4C3=O)CCCC2)CCCC1 | · | 2 | · | -1% | · | -5 | · | ·
COC(=O)c1ccccc1NC(=O)CCS(=O)(=O)c1ccc(Br)cc1 | -18% | · | 8.9µM* | -1% | -1% | -18 | 2.7* | 4%
CC(C)(CNC(=O)C1c2ccccc2-c2ccccc21)N1CCOCC1 | 13% | 0 | · | 2% | 2% | 6 | · | ·
CCn1c(O)c(N=NC(=O)CNC(=O)Cc2ccccc2)c2ccccc21 | 9% | -13 | · | 2% | 1% | -1 | · | ·
Nc1c(C(=O)OCC(=O)Nc2cccc([N+](=O)[O-])c2)[nH]c(=O)[nH]c1=O | -1% | -1 | 32µM* | 5% | 4% | ? | 24* | 8%
O=C(NC1CC1)C1CCN(S(=O)(=O)c2cc([N+](=O)[O-])ccc2Cl)CC1 | 8% | 0 | 7.9µM* | -7% | 0% | -13 | 3* | 7%
CCc1cc2c(SCC(=O)NCC3CCCO3)ncnc2s1 (centres undefined) | 13% | 9 | 4% | 4% | 2% | -3 | · | ·
O=C(O)CCCCCn1c(SCC(=O)c2ccc(O)c(O)c2)nc2ccsc2c1=O | 26% | ? | 32µM* | 1% | 0% | ? | 3* | -1%
O=C(O)C1CCN(C(=O)CSc2nc3ccccc3c(=O)n2Cc2ccccc2)CC1 | 10% | 0 | · | 8% | 2% | -13 | · | ·
Cc1ccc(OCC(=O)N/N=C\c2ccc(C)o2)c(C)c1 | -8% | -2 | -2% | 1% | 2% | 0 | · | ·
O=c1nc(/C=C/c2ccc(O)c(O)c2)oc2ccccc12 | -7% | -16 | 28µM* | -8% | 5% | -19 | 1.9* | -2%
CCCn1c(N)c(N(CCOC)C(=O)c2ccc(Cl)c([N+](=O)[O-])c2)c(=O)[nH]c1=O | -3% | 43 | · | -5% | 0% | 12 | · | ·
O=S(=O)(Nc1cc(Sc2cccc3cccnc23)c(O)c2ccccc12)c1ccc(F)cc1 | 1% | -92* | 28µM* | -17% | -8% | -94* | 21* | -16%
COc1ccc(CNC(=O)c2cnc(C)cn2)cc1 | -4% | 4 | 22µM* | 3% | 2% | -2 | 17* | 13%
CC(C)n1nccc1N(Cc1ccc(C#N)cc1)S(=O)(=O)c1ccccc1 | -1% | 6 | · | -6% | 2% | 3 | · | ·
O=C(Nc1cc(Cl)ccc1Cl)c1noc2c1CCCC2 | 2% | 9 | · | -8% | -13% | -2 | · | ·
O=C(Nc1ccc(F)cc1F)c1noc2c1CCC2 | 8% | 4 | 32µM* | · | -6% | -5 | 6.7* | 6%
O=C(O)c1cccc(-n2cccc2/C=C2/NC(=O)N(Cc3ccccc3F)C2=O)c1 | -6% | 6 | 32µM* | -2% | 1% | -20 | 6* | 9%
Cc1ccc(C)c(NC(=O)CN(C)C(=O)c2cccc(-n3cccc3)c2)c1 | -3% | -2 | 8.9µM* | 3% | 1% | -25 | 2.7* | ?
CCCCN1/C(=C/c2ccc3ccccc3[n+]2CC)Sc2ccccc21 | 23% | -7 | -19% | -16% | 4% | -7 | · | ·
O=C(COC(=O)Cc1c(F)cccc1Cl)Nc1ccc2[nH]c(=O)[nH]c2c1 | 4% | -19 | -8% | 1% | 2% | -12 | · | ·
COc1ccccc1-c1nc(SCC(=O)Nc2ccccc2F)n[nH]1 | -10% | 3 | · | -3% | -1% | 2 | · | ·
O=C(O)/C=C/c1nc(-c2ccccc2)n2ccccc12 | 7% | -1 | 18µM* | -5% | 0% | -9 | ? | -15%
SMILES | Eya2 inh | CtBP-E1A inh | L3MBTL1 inh-1 | uPA generation | USP2a block | Six1-Eya2 inh | L3MBTL1 inh-2 | L3MBTL1 ctr
O=C1C2C3C=CC(CC3)C2C(=O)N1c1nccs1 (centres undefined) | 5% | -15 | 25µM* | -1% | 2% | ? | 27* | 6%
Cc1ccc2c(CC(=O)OCC(=O)N(CC(C)C)c3c(N)n(Cc4ccccc4)c(=O)[nH]c3=O)coc2c1 | 18% | 3 | 32µM* | 0% | 1% | 6 | 21* | 9%
COc1cc(/C=C/[N+](=O)[O-])ccc1OCc1cccc(C(=O)O)c1 | 7% | 2 | 28µM* | 4% | ? | -76* | ? | 2%
Cc1cc(C(=O)NC(Cc2ccccc2)C(=O)O)c(C)o1 (centres undefined) | 13% | 1 | · | 0% | 17% | 13 | · | ·
Cc1c(CCO)c(=O)n2c([nH]c3ccccc32)c1C#N | ? | -16 | · | 9% | -1% | -16 | · | ·
CCOc1ccc(S(=O)(=O)N2CCN(CC)CC2)cc1NC(=O)c1ccccc1F | 1% | ? | · | -4% | 2% | ? | · | ·
Cc1ccc(NC(=O)CN2C(=O)N/C(=C/c3cccn3-c3ccc(C(=O)O)cc3)C2=O)cc1 | 0% | 12 | 2.2µM* | 1% | 0% | -74* | 0.47* | ?
COc1ccc(Sc2ccc(/C=C3\C(=O)NN(c4ccccc4)C3=O)o2)cc1 | -6% | 8 | 28µM* | 0% | -3% | -10 | 21* | ?
O=C(O)c1ccc2[nH]c3c(c2c1)CSCC3 | -19% | 4 | 32µM* | 8% | -7% | -3 | 13* | 2%
COc1cccc(/C=N/Nc2cc(Cl)nc(C)n2)c1O | 2% | · | 13% | 1% | -3% | -9 | · | ·
O=c1c(OC2OC(CO)C(O)C(O)C2O)c(-c2ccc(O)c(O)c2)oc2cc(O)cc(O)c12 (centres undefined) | 4% | -1 | ? | 14% | -1% | -22 | · | ·
N#Cc1c(=O)c2nc(NCCCO)ncc2n2c(=O)c3ccccc3[nH]c12 | -19% | ? | 10µM* | 0% | 0% | ? | 6* | 45%
COc1cccc(/C=N/NC(=O)c2ccc(-c3ccccc3)cc2)c1O | -21% | -4 | · | -13% | 4% | 7 | · | ·
COc1ccccc1N=Cc1c(C)[nH]n(-c2ccc(C)cc2C)c1=O | 4% | 2 | -8% | -2% | -1% | -22 | · | ·

Compound activity (PubChem)
